The entries come from a sample that favours hits as a whole.
PL synth Enamine = animal cell phospholipid biosynthesis inhibition, Enamine screen; ZR-82 CHO cells, pyrene fatty acid UV survival, CellTiter Blue; peroxisome-deficient CHO-K1 mutant line; plus DGAT-1, DGAT-2 and ACAT inhibitors; 0.4% of 20,000 active; calls only at 10 µM;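 active = cell survival signal 2 SD away from solvent-only control wells, confirmed on one or two retests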;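 also: 3 h compound exposure then viability read about one day after UV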
* marks the source's active call; other numbers are inactive results; i = inactive; + = active, no number.

SMILES | PL synth Enamine
FC(F)(F)c1nc2nc(-c3ccco3)cc(C(F)(F)F)n2n1 | i
O=[N+]([O-])c1ccc2[nH]c(O)c(N=Nc3ccc(Cl)c(Cl)c3)c2c1 | i
CC1CN(C(=S)NC2CC3CCC2C3)C(=Nc2ccc(Cl)cc2)S1 (stereo unspecified) | i
Cc1ccc(C)c(N=Nc2c(C)[nH]c3ccccc23)c1 | +
Cn1/c(=N/N=C/c2cn(-c3ccccc3)nc2-c2cc3ccccc3o2)sc2ccccc21 | i
Oc1ccc2ccccc2c1N=Nc1ccc2c(c1)OCCO2 | +
Clc1cc(Cl)c(NN=C2CCCCCCCCCCC2)c(Cl)c1 | i
CN=c1scc(-c2ccccc2F)n1/N=C/c1ccccc1 | i
O=S1(=O)CCN2C(SCc3ccccc3)=NSC2=N1 | i
C=CCn1c(P(C)(=O)N2CCCCC2)nc2ccccc21 (stereo unspecified) | i
Oc1c(N=Nc2ccc3c(c2)OCO3)sc2ccccc12 | i
O=c1c(Cl)c(N2CCN(C3CCS(=O)(=O)C3)CC2)cnn1-c1ccc(C(F)(F)F)cn1 (stereo unspecified) | i
O=C1CCCC(O)=C1N=Nc1ccc2c(c1)OCO2 | i
CC(C)(C)Nc1ncnc2sc3c(c12)CCC3 | i
c1ccc2sc(NN=C3CCCCCC3)nc2c1 | i
Nc1nc(SCCSc2cc(Cl)ccc2Cl)n[nH]1 | i
Cc1nc(SCC(=O)N(C)C2CCCCC2)c2c3c(sc2n1)CCC3 | i
CN(C)c1ccc(N=Nc2ccc(S(=O)(=O)O)cc2)cc1 | i
FC(F)(F)CN(Cc1ccccc1)C(=S)NCc1ccc2c(c1)OCO2 | i
Oc1ccc(/C=N/N=C/C2=C(N3CCOCC3)C(=C\c3ccccc3)/CC2)c(O)c1 | i
CC(C)N=c1scc(-c2ccc(Cl)c(Cl)c2)n1/N=C/c1ccc2c(c1)OCCO2 | i
NC1=NC(c2ccc3c(c2)OCO3)n2c(nc3ccccc32)N1 (stereo unspecified) | i
CN1/C(=C\C=Nc2c(F)c(F)c(F)c(F)c2F)C(C)(C)c2ccccc21 | i
CCOC(=O)c1c(N=CN(C)C)sc(C(=O)OC)c1C | i
Cc1nc(N)sc1N=Nc1ccc(F)cc1 | +
SMILES | PL synth Enamine
CNS(=O)(=O)c1ccc(/C(C)=N/Nc2cc(C)c3cc(C)cc(C)c3n2)cc1 | +
O=C1C2CCCN2C(=S)N1c1ccccc1 (stereo unspecified) | i
CN=c1scc(-c2ccc(F)cc2)n1/N=C(\C)c1ccc(O)cc1O | i
CN=c1scc(-c2ccc(Br)cc2)n1/N=C/c1ccccc1F | i
OCCCNc1ncnc2sccc12 | i
CC(C)NC(=S)NN=C1CCC(C(C)(C)C)CC1 (stereo unspecified) | i
C=CCNC(=S)N/N=C1\CCS(=O)(=O)c2ccccc21 | i
O=S(=O)(c1cc(Br)ccc1Br)N1CCc2ccccc21 | i
CC1CCCC/C1=N\NC(=S)NC1CCCCC1 (stereo unspecified) | i
Cn1c(N)c(C(=O)CSc2nnc(NC3CC3)s2)c(=O)[nH]c1=O | i
O=C(/C=C/NC12CC3CC(CC(C3)C1)C2)C(F)(F)F | i
c1ccc([P+](Cc2ccc3ccccc3c2)(c2ccccc2)c2ccccc2)cc1 | i
NS(=O)(=O)c1ccc(N/N=C2\CC3CC=CC23)c([N+](=O)[O-])c1 (stereo unspecified) | i
Cc1cc(-c2csc(NC3CC3)n2)c(C)n1C1CCS(=O)(=O)C1 (stereo unspecified) | i
O=C1Nc2ccc(Br)cc2C12NNc1ccccc1O2 (stereo unspecified) | +
O=C1Nc2ccccc2/C1=N\N=C\C1=C(N2CCOCC2)C(=C\c2ccccc2)/CC1 | +
CCOC(=O)c1sc(N=Nc2[nH]c(C)c(C(=O)OCC)c2C)c(C(=O)OCC)c1C | +
Oc1ccc(N=Nc2ccc3c(c2)OCCO3)c2ncccc12 | i
Clc1ccccc1NN=C1c2ccccc2-c2ccccc21 | i
CN(C)C(CNc1ncnc2sccc12)c1cccs1 (stereo unspecified) | i
FC(F)(F)c1cc(NC(=S)Nc2ccc(Cl)c(Cl)c2)ccc1Cl | +
O=[N+]([O-])c1ccc(N=P(c2ccccn2)(c2cccc3ccccc23)c2cccc3ccccc23)cc1 | i
CC1=CC(C)(C)Nc2ccc(/C(Cl)=C(\Cl)c3ncc(Cl)cn3)cc21 | i
O=C(CNC(=O)C12CC3CC(CC(C3)C1)C2)OCc1cc(=O)n2cc(Br)ccc2n1 | i
O=C(Nc1ccc2c(c1)CCC2)C1=CN2CCS(=O)(=O)N=C2C=C1 | i
SMILES | PL synth Enamine
CCNC(=O)NC12CC3CC(CC(C3)C1)C2 | i
Cc1nc(N)sc1N=Nc1ccc(Br)cc1 | +
CN1c2ccccc2C(C)(C)C12C=Cc1cc([N+](=O)[O-])ccc1O2 (stereo unspecified) | i
CC(C)NC(=S)N/N=C1\CCCCC1C1CCCCC1 (stereo unspecified) | +
CN(CC1COc2ccccc2O1)c1cc(=O)n2cc(Cl)ccc2n1 (stereo unspecified) | i
Nc1[nH]c(=O)[nH]c(=O)c1N=Nc1ccc2c(c1)OCCO2 | i
